Data published in PubChem BioAssay (EPA / NIEHS).
Records with an inconclusive call do not appear. Active and inactive are the calls of the source. The calls were made as follows, unless noted: active = hit-call score of the fitted dose curve at least 0.9, where 1 is the maximum; inactive = score below 0.9.

What was measured:
[1] = test system: SRY-box transcription factor 2 (SOX2) Protein Expression, Deisenroth Lab, SOX2 (gene 6657); assay: CCTE_Deisenroth_DEVTOX-GLR_legacy_Sox2: (Legacy) CCTE's DevTox GLR-Endo Assay Evaluation of SRY-box transcription factor 2 (SOX2) Protein Expression, Deisenroth Lab (AID 2284346)
Outline: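 hPSC RUES2-GLR, 384-well; 24 h seed → 48 h endoderm differentiation, 2 doses q24h, 1 nM–200 uM. Fix, nuclear dye, 5 fields/well. Sox2+ cells/cell count; cell positive if >5x BMAD over endoderm ctrl; gain direction vs DMSO.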

[2] = test system: SRY-box transcription factor 2 (SOX2) Protein Expression, Deisenroth Lab, SOX2 (gene 6657); assay: CCTE_Deisenroth_DEVTOX-GLR_Endo_SOX2: CCTE's DevTox GLR-Endo Assay Evaluation of SRY-box transcription factor 2 (SOX2) Protein Expression, Deisenroth Lab (AID 2284412; active = hit-call score of the fitted dose curve at least 0.9, where 1 is the maximum)
Outline: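 RUES2-GLR human pluripotent cells were seeded 24 h, then differentiated 48 h with two chemical exposures 24 h apart. Cells were fixed, nuclei stained and imaged by high-content microscopy. Endpoint is %SOX2+ cells over cell count, minus 0.2% DMSO control; 10-point series 1 nM–200 uM.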

[3] = test system: SRY-box transcription factor 17 (SOX17) Protein Expression, Deisenroth Lab, SOX17 (gene 64321); assay: CCTE_Deisenroth_DEVTOX-GLR_Endo_SOX17: CCTE's DevTox GLR-Endo Assay Evaluation of SRY-box transcription factor 17 (SOX17) Protein Expression, Deisenroth Lab (AID 2284413)
Outline: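 Seed RUES2-GLR cells 24 h; start endoderm differentiation; dose at 0 and 24 h (1 nM - 200 uM, 10 points); fix at 48 h, stain nuclei, image 5 fields/well; compute SOX17+/total cells vs 0.2% DMSO.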

[4] = test system: Brachyury (BRA) Protein Expression, TBXT (gene 6862); assay: CCTE_Deisenroth_DEVTOX-GLR_Endo_BRA: CCTE's DevTox GLR-Endo Assay Evaluation of Brachyury (BRA) Protein Expression, Deisenroth Lab (AID 2284417)
Outline: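 Percent BRA+ (mesoderm) RUES2-GLR cells after 48 h differentiation with two exposures, 1 nM - 200 uM; 0.2% DMSO control subtracted.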

[5] = CCTE_Deisenroth_DEVTOX-GLR_Endo_CellCount: Viability Assessment in CCTE's DevTox GLR-Endo Assay, Deisenroth Lab (AID 2284420)
Outline: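 Percent change in nuclear-stain cell counts versus 0.2% DMSO, from high-content imaging over 5 fields per well. Over a 48 h endoderm differentiation, RUES2-GLR cells received two doses 24 h apart across a 1 nM–200 uM series, with n=4.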

[6] = test system: SRY-box transcription factor 17 (SOX17) Protein Expression, Deisenroth Lab, SOX17 (gene 64321); assay: CCTE_Deisenroth_DEVTOX-GLR_Pluri_SOX17: CCTE's DevTox GLR-Pluri Assay Evaluation of SRY-box transcription factor 17 (SOX17) Protein Expression, Deisenroth Lab (AID 2284427; active = hit-call score of the fitted dose curve at least 0.9, where 1 is the maximum)
Outline: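 The endpoint is SOX17+ cells as a fraction of cell count, corrected for the 0.2% DMSO control and obtained by high-content fluorescence imaging of fixed cells. Cells were RUES2-GLR under a 48-hour endoderm differentiation, dosed twice at 24-hour intervals over 1 nM–200 uM.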

[7] = test system: SRY-box transcription factor 2 (SOX2) Protein Expression, Deisenroth Lab, SOX2 (gene 6657); assay: CCTE_Deisenroth_DEVTOX-GLR_Pluri_SOX2: CCTE's DevTox GLR-Pluri Assay Evaluation of SRY-box transcription factor 2 (SOX2) Protein Expression, Deisenroth Lab (AID 2284428)
Outline: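 Percent SOX2+ cells (SOX2+ count per total cells, fluorescent imaging) in RUES2-GLR human pluripotent line, expressed relative to 0.2% DMSO. Compounds dosed twice at 24 h intervals during 48 h, 1 nM - 200 uM, 10 concentrations.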

[8] = test system: Brachyury (BRA) Protein Expression, Deisenroth Lab, TBXT (gene 6862); assay: CCTE_Deisenroth_DEVTOX-GLR_Pluri_BRA: CCTE's DevTox GLR-Pluri Assay Evaluation of Brachyury (BRA) Protein Expression, Deisenroth Lab (AID 2284429; active = hit-call score of the fitted dose curve at least 0.9, where 1 is the maximum)
Outline: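 An inducible fluorescent BRA reporter in RUES2-GLR cells tracks mesoderm differentiation. Compounds (10 concentrations, 1 nM - 200 uM) are dosed twice within a 48-h differentiation. The endpoint subtracts the 0.2% DMSO control from percent BRA+ cells.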

[9] = CCTE_Deisenroth_DEVTOX-GLR_Pluri_CellCount: Viability Assessment in CCTE's DevTox GLR-Pluri Assay Evaluation of Total Cell Counts, Deisenroth Lab (AID 2284430)
Outline: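 RUES2-GLR human pluripotent cells, seeded 24 h, then differentiated 48 h with two chemical exposures 24 h apart; 10-point series 1 nM - 200 uM. Fixed, nuclear-stained, imaged (5 fields/well); nuclei count as % change vs 0.2% DMSO.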

TTR (gene 7276) = assay: CCTE_GLTED_hTTR_0.125uM: CCTE's human Transthyretin (hTTR) Inhibition Assay, with 0.125uM TTR, Great Lakes Toxicology and Ecology Division (GLTED) Lab (AID 2284431);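 also: hits lower the fluorescence signal relative to DMSO baseline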
Outline: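 TTR at 0.125uM incubated 2 h with test chemical; displacement of bound ANSA read by fluorescence (ex 380, em 475). Activity is signal loss versus DMSO baseline.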

Measured: AC50

COc1ccc2c(c1)c(CC(=O)O)c(C)n2C(=O)c1ccc(Cl)cc1
active: [1] 17 µM | [2] 6.34 µM | [3] 16 µM | [4] 12.5 µM | [5] 10.1 µM | [6] 2.61 µM | [7] 6.52 µM | [8] 6.56 µM | [9] 4.99 µM | TTR (gene 7276) 1.93 µM

CC1=C(/C=C/C(C)=C/C=C/C(C)=C/CO)C(C)(C)CCC1
active: [1] 55.7 µM | [3] 33.6 µM | [4] 66 µM | [5] 34.7 µM | [6] 39.3 µM | [7] 19.8 µM | [8] 26.8 µM | [9] 29.4 µM

C=CCc1ccc(O)c(OC)c1
active: TTR (gene 7276) 26.1 µM

Cc1c(C(=O)O)c(O)cc2c1C(=O)c1c(O)c([C@@H]3O[C@H](CO)[C@@H](O)[C@H](O)[C@H]3O)c(O)c(O)c1C2=O
active: TTR (gene 7276) 10.1 µM

Cc1cc(NC(=O)C(=O)O)cc(C)c1Oc1ccc(O)c2c1CCC2
active: TTR (gene 7276) 0.344 µM
